An excerpt weighted towards active compounds, which were near 7.9% of everything screened.
HCV inh: inhibitors of hepatitis C virus infection; Huh7.5.1 HCVcc-Cre infection, luciferase reporter, 44 h; Potency, µM (doses to about 41.8 µM), without a hit: at the highest dose activity change, negative = inhibition, most hits filed as inhibitors; hit rate 3.4% among 340,000; AID 651820; further: potency means the concentration at half of the fitted maximal effect; on the % scale 0 is the no-effect control and ±100 the full control effect
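1,000 cells/well; 4 h culture; + compound; + HCVcc-Cre (~0.5 moi); 44 h; luciferase substrate, RT 15 min; read 15 sec.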
HCMV inh: human cytomegalovirus inhibition. HFF cells, HCMV-luciferase reporter, 72 h; active compounds read low. activity change, negative = inhibition, % at 57.5 µM. hit rate 4.5% among 410,000. AID 1259415; in the data active means activity change below about -60%; inconclusive means no clear call, values can overlap the other calls; inactive means above about -39%; further: on the % scale 0 is the no-effect control and ±100 the full control effect
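Steps: HFFs plated, 16 h 37C; compounds added; HCMV-luciferase added to MOI 1 PFU/cell; 72 h 37C; OneGlo reagent, 5 min room temperature; luminescence read, normalized to controls.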
MARV entry inh: Marburg virus entry inhibition; Marburg virus pseudotyped entry inhibition, cell reporter; Potency, µM (highest dose often 37.8 µM), inactives show top-dose activity change, negative = inhibition, usual class: inhibitors; hit rate 1.8% among 300,000; AID 540276; calls by dose curve; tested in HEK293 cells; further: potency means the concentration at half of the fitted maximal effect; on the % scale 0 is the no-effect control and ±100 the full control effect
LASV entry inh: inhibitors of Lassa virus binding or cell entry; Lassa virus pseudotype entry inhibition, cell reporter; Potency, µM (highest dose often 37.9 µM), for the others: top-dose activity change, negative = inhibition, most hits filed as inhibitors; hit rate 1.2% among 300,000; calls by dose curve; tested in HEK293 cells; further: potency means the concentration at half of the fitted maximal effect; on the % scale 0 is the no-effect control and ±100 the full control effect; nearly all actives have a fitted effect of over 50% in size
FMDV antiviral: antivirals against foot and mouth disease virus. Potency, µM (titrated, usually from 57.9 µM), inactives show top-dose activity change, negative = inhibition, hits mostly inhibitors. FMDV antiviral cell-based qHTS. hit rate 1.2% among 410,000; calls by dose curve; tested in HEK293T cells; further: read-out not given here; potency means the concentration at half of the fitted maximal effect; on the % scale 0 is the no-effect control and ±100 the full control effect; nearly all actives have a fitted effect of over 45% in size
HCV inh confirm: HCV inhibition, cherry-pick confirmation. HCVcc-Cre infectious virus cell assay, luciferase, inhibition. hit rate 78% among 640. Potency, µM (titrated, usually from 41.8 µM), for the others: at the highest dose activity, negative = inhibition, most hits filed as inhibitors. shares compounds with HCV inh; further: potency means the concentration at half of the fitted maximal effect; nearly all actives have a fitted effect of over 80% in size
HCV host tox: host cell cytotoxicity counter-screen for HCV inhibitors. HCV host cell line cytotoxicity counterscreen. hit rate 22% among 640. Potency, µM (series often up to 41.8 µM), for inactives: at the top dose activity change, negative = cytotoxicity, actives largely listed as inhibitors. shares compounds with HCV inh;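 further: potency means the concentration at half of the fitted maximal effect; 44 h compound exposure; on the % scale 0 is the no-effect control and ±100 the full control effect; nearly all actives have a fitted effect of over 55% in size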
Numbers without * were called inactive; ? = inconclusive; / = not tested or not shown; [ ] = dose if it differs, or a comment. Unless noted, the call rests on the fitted dose curve; in most records, active means well fitted curve in the direction sought with a large enough effect; inconclusive means small, poorly fitted or top-dose-only effect, or another doubt; inactive means no such curve, though single readings can be large; an effect the other way counts as inactive or inconclusive.

SMILES	HCV inh	HCMV inh	MARV entry inh	LASV entry inh	FMDV antiviral	HCV inh confirm	HCV host tox
Cc1cc(C[n+]2ccccc2)c2nsnc2c1	?	?	10%	0%	/	3.5µM*	13µM*
COc1ccc(-c2cc(-c3ccccc3)c(C#N)c(SCC(=O)Nc3ncc(C)s3)n2)cc1	4.5µM*	-12	?	-14%	-9%	20µM*	9%
CC(C)CNc1nc(Oc2ccc(OCC(N)=O)nn2)nc(N2CCOCC2)n1	/	41	-2%[46.1 µM]	-1%[46.1 µM]	-12%	/	/
COc1cccc(/C=C2\SC(=S)N(CCC(=O)Nc3ccc(O)cc3)C2=O)c1	?	32	/	/	38%	/	/
O=[N+]([O-])c1ccc(O)c2cccnc12	?	-10	13%	0%[46.1 µM]	-13%	/	/
O=C(CN1c2cccc3cccc(c23)S1(=O)=O)NC1CCCCC1	?	-17	/	/	-13%	/	/
CCOc1cccc2sc(N(CCCN(C)C)C(=O)c3ccc(S(=O)(=O)N(C)Cc4ccccc4)cc3)nc12	5µM*	?	?	?	?	14µM*	-29%
N/C(=N\OC(=O)c1ccccc1[N+](=O)[O-])c1ccccn1	-16%	-29	?	?	-58%	/	/
CCN(CC)S(=O)(=O)c1ccc(Oc2ccc(S(=O)(=O)N(CC)CC)cc2)cc1	2.8µM*	19	?	15µM*	?	2.5µM*	2.8µM*
COc1ccc(-c2nnc(N3CCCCC3)c3ccccc23)cc1	17%	/	13%	-9%	?	/	/
Cc1cn2c(=O)c(S(=O)(=O)NC(C)c3ccccc3)c(C)nc2s1 (stereo not drawn)	/	12	/	1%[46.1 µM]	-14%	/	/
COc1cccc(C(=O)Nc2ccc3nc(N4CCOCC4)cc(C)c3c2)c1	?	-9	/	/	-9%	2.8µM*	17%
Cc1ccc(CNC(=O)c2cccn2-c2nnc(N3CCCCC3)s2)cc1	/	0	/	8%[46.1 µM]	?	/	/
NC(=S)c1cn(C2OC(CO)C(O)C2O)c2ncnc(N)c12 (stereo not drawn)	0.28µM*	-99*	/	/	?	0.44µM*	0.44µM*
Cc1ccc(NC(=O)CN2C(=O)COc3ccc(S(=O)(=O)N4CCCC4)cc32)cc1C	-12%	44	3%[46.1 µM]	?	-14%	/	/
O=C(Nc1ccn(Cc2ccccc2F)n1)c1ccc(COc2ccc(Br)cc2)cc1	6.3µM*	-103*	7.3µM*	-29%	?	4.4µM*	-72%
COc1ccc(NC(=O)c2ccc3c(SCC(=O)O)c4c(nc3c2)CCCC4)c(OC)c1	1%	-25	22%[46.1 µM]	7%[46.1 µM]	-23%	/	/
Clc1cccc(C2=NC(c3cccs3)=Nc3ccc(Br)cc3N2)c1	/	17	-21%[46.1 µM]	-4%[46.1 µM]	-17%	/	/
CCC(=O)c1cc2c(cc1NC(=O)c1ccccc1)OCCO2	4µM*	5	3%	-11%	/	4µM*	28%
Cc1ccccc1OCC(=O)Nc1cccc(NC(=O)c2ccco2)c1	?	-35	0%	-26%	?	/	/
CCCCN(CC)C(=O)CCNS(=O)(=O)c1ccc2c(c1)c(=O)n(C)c(=O)n2C	/	-8	-4%[46.1 µM]	12%[46.1 µM]	-22%	/	/
CNC(=O)C(=O)NCCN1CCN(C(=O)c2ccc([N+](=O)[O-])cc2)CC1	13%	33	-6%[46.1 µM]	-17%	-9%	/	/
O=C(c1ccc(F)cc1)N1CCN2C(=O)c3ccccc3C12c1ccccc1 (stereo not drawn)	-4%	34	9%	?	-17%	/	/
Clc1ccc2c(NCc3ccccc3)ccnc2c1	5.6µM*	-74*	?	?	?	10µM*	?
Cc1nc2ccn(Cc3cccnc3)c(=O)c2cc1C(=O)N1CCN(c2ccccc2)CC1	/	-1	/	-9%[46.1 µM]	0%	/	/
SMILES	HCV inh	HCMV inh	MARV entry inh	LASV entry inh	FMDV antiviral	HCV inh confirm	HCV host tox
O=C(Nc1ccccc1)c1cccc(NC(=O)c2ccco2)c1	-10%	7	-18%[46.1 µM]	-3%[46.1 µM]	-14%	/	/
O=C(c1ccccc1)N1CCC(c2nc(-c3ccc(S(=O)(=O)NCC4CCCO4)cc3)no2)CC1 (stereo not drawn)	2.8µM*	-89*	?	-14%	/	3.5µM*	8.9µM*
Nc1ccc2c(c1)C(=O)c1ccc(Br)cc1-2	?	45	17%	3%	-1%	-20%	-10%
CNS(=O)(=O)c1cccc(C(=O)OCC(=O)NC(C)CCc2ccccc2)c1 (stereo not drawn)	11%	-2	/	/	-3%	/	/
CCOc1ccccc1NC(=O)Cn1c(=O)oc2cc(S(=O)(=O)NCc3ccccc3)ccc21	/	?	/	-20%[46.1 µM]	0%	/	/
COc1ccc(CNc2ncnc3cc(Cl)ccc23)cc1	8.9µM*	-65*	?	?	?	25µM*	?
NC(=S)NCCC[C@H](N)C(=O)O	/	/	0%	-6%	0%[146 µM]	/	/
COc1nn(-c2ccccc2)c(=O)c(Cl)c1Cl	4µM*	-102*	?	?	14µM*	8.9µM*	7.9µM*
Cc1cccc2c1-c1sc(C(=O)N(C)c3cccc(Cl)c3)cc1CO2	/	15	0%[46.1 µM]	/	-14%	/	/
FC(F)(F)c1nc(-c2cccs2)ncc1-c1nnnn1-c1ccc(Cl)cc1	5µM*	-61*	?	16µM*	11µM*	6.3µM*	-94%
Cc1c(Cl)cccc1NC(=O)N1CCCC1	-22%	-19	27%[46.1 µM]	19%	-5%	/	/
CCCCC[C@H](O)/C=C/[C@H]1C=CC(=O)[C@@H]1CCCCCCC(=O)O	/	/	/	/	-8%[6.7 µM]	/	/
CCOc1ccccc1OCC(=O)OCC(=O)c1c(N)n(CC(C)C)c(=O)n(C)c1=O	?	-4	/	/	?	?	-90%
CCOC(=O)c1cccc(NC(=O)c2cc(CN3CCOCC3)on2)c1	/	14	/	-1%[46.1 µM]	-19%	/	/
Cc1nn(CC(=O)NCCCN2CCC(N3CCCCC3)CC2)c(=O)c2cc(-c3ccccc3)nn12	4µM*	?	/	/	9%	25µM*	20%
COc1ccc(CCNC(=O)c2cc(C(=O)c3cc(Cl)ccc3O)cn(CCc3ccc(OC)cc3)c2=O)cc1	?	-39	?	?	-4%	/	/
CCOc1cc(NC(=S)NCC2CCCO2)c(OCC)cc1NC(=O)c1ccccc1 (stereo not drawn)	8.9µM*	-9	-17%	-1%	3%	?	32%
C=C(NC(=O)C(=C)NC(=O)c1csc(C2=NC3c4csc(n4)C4NC(=O)c5csc(n5)C(C(C)(O)C(C)O)NC(=O)C5CSC(=N5)/C(=C/C)NC(=O)C(C(C)O)NC(=O)c5csc(n5)C3(CC2)NC(=O)C(C)NC(=O)C(=C)NC(=O)C(=C)NC(=O)C(C(C)C)NC2C=Cc3c(C(C)O)cc(nc3C2O)C(=O)OC4C)n1)C(N)=O (stereo not drawn)	4µM*	-98*	4µM*	6.3µM*	?	2.5µM*	3.1µM*
CCNc1ncc2nc(C)c(=O)n(Cc3cccs3)c2n1	/	/	/	/	-18%	/	/
NC(=O)c1sc2nc3c(c(-c4cccnc4)c2c1N)CCC3	10%	-34	-1%	15%	/	/	/
Oc1ccc(-c2cnccn2)cc1CN1CCN(C2CCCCC2)CC1	/	/	/	/	-9%	/	/
COc1ccccc1NC(=O)c1ccc(NC(=O)c2cc3c(s2)CCC3)cc1	8.9µM*	-24	?	-25%	?	8.9µM*	17%

Screens deposited in PubChem BioAssay by National Center for Advancing Translational Sciences (NCATS).
